Measured values: PubChem BioAssay AID720597 (Broad Institute, 2013)
Entries with a potency or affinity are not part of this list.

Each compound was assayed against NAD-dependent protein deacylase sirtuin-5, mitochondrial (Homo sapiens) (UniProt Q9NXA8) (assay: SIRT5 deacylase inhibitors, dose response, biochemical, fluorescence imaging, cherry-pick, set 6 (AID 720597;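 further: lower AMC signal can also come from blocking the trypsin step; 0% = median of neutral control wells and -100% = median of positive control wells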)). Conditions: Purified SirT5, succinyl-peptide-AMC/trypsin fluorescence; series mostly up to 15 µM; activity change, negative = inhibition: at the top concentration;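 active means fitted half-maximal dose no more than twice the top valid tested dose, for compounds that lower signal; inconclusive means fit invalid, or curve flat with activity between -70 and -30; inactive means potency past limit, curve flat within ±30, or signal increasing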.
Chain of NAD-dependent protein deacylase sirtuin-5, mitochondrial (Homo sapiens) (Q9NXA8 whole entry, looked up): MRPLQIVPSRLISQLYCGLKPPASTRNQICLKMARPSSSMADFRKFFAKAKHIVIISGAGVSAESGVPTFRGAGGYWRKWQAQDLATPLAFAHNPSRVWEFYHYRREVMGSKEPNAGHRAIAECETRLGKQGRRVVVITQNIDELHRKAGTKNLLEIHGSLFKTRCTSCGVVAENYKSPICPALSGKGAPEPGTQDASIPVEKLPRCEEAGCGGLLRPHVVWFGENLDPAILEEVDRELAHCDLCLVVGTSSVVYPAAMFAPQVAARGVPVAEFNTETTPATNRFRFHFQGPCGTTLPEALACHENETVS

Activity change, negative = inhibition, inactive:
CC(=O)N(C)C[C@@H]1Oc2ncc(-c3ccccc3C)cc2C(=O)N([C@H](C)CO)C[C@H]1C -1.22%
C[C@@H]1CN([C@@H](C)CO)S(=O)(=O)c2ccc(C#CC3CC3)cc2O[C@@H]1CN(C)Cc1ccccc1F 7.53%
CS(=O)(=O)N1[C@@H](CO)[C@@H](c2ccccc2)C12CN(C(=O)c1ccccc1F)C2 -6.8%
C[C@H]1CN([C@@H](C)CO)C(=O)CCCn2cc(nn2)CO[C@H]1CN(C)Cc1ccccc1 9.33% [at 16 µM]
O=C(N[C@H]1C=C[C@H](CC(=O)N2CCOCC2)O[C@H]1CO)c1ccccn1 7.46%
C[C@@H]1CN([C@H](C)CO)C(=O)c2c(c3ccccc3n2C)-c2ccccc2CO[C@@H]1CN(C)Cc1cccc2c1OCCCO2 -2.67%
CCCC(=O)Nc1ccc2c(c1)OC[C@@H](C)N(Cc1ccccc1)C[C@@H](C)[C@@H](OC)CN(C)C2=O -26.8%
COc1cccc(-c2cn(CC[C@@H]3CC[C@H](NC(=O)CC4CC4)[C@@H](CO)O3)nn2)c1 -2.95%
C[C@@H]1CCCCO[C@H](CN(C)S(=O)(=O)c2ccc(Cl)cc2)[C@H](C)CN([C@@H](C)CO)C(=O)c2cc(N(C)C)ccc2O1 -28.7%
C[C@H]1CN([C@@H](C)CO)C(=O)c2ccccc2-c2ccccc2CO[C@H]1CN(C)Cc1ccccc1C(F)(F)F -22.2%
CC(C)OC(=O)N(C)C[C@@H]1OCc2cn(nn2)CCCC(=O)N([C@H](C)CO)C[C@H]1C -7.79%
CC(C)NC(=O)Nc1ccc2c(c1)C(=O)N([C@H](C)CO)C[C@H](C)[C@H](CN(C)C(=O)Cc1ccccc1)OCCCC[C@H](C)O2 -25.6%
CO[C@@H]1CC[C@@H]2CCOc3c(C#N)cccc3C(=O)N(C)C[C@@H](OC)[C@@H](C)C(=O)N(C)C[C@@H]1O2 -4.17%
C[C@H]1CN([C@@H](C)CO)S(=O)(=O)c2ccc(-c3cncnc3)cc2O[C@H]1CN(C)Cc1ccc(Oc2ccccc2)cc1 -0.447%
CC(C)CC#Cc1ccc2c(c1)O[C@@H](CN(C)C(=O)Nc1ccccc1F)[C@@H](C)CN([C@@H](C)CO)S2(=O)=O -14.6%
Cc1ccc(S(=O)(=O)N(C)C[C@H]2OCCCC[C@@H](C)Oc3ccc(NS(=O)(=O)c4ccc(F)cc4)cc3C(=O)N([C@@H](C)CO)C[C@H]2C)cc1 -8.24%
COc1ccc(NC(=O)N(C)C[C@H]2Oc3cc(C#CCC(C)C)ccc3S(=O)(=O)N([C@H](C)CO)C[C@H]2C)cc1 19.2%
CO[C@H]1CN(C)C(=O)c2cc(NS(=O)(=O)c3ccc(Oc4ccccc4)cc3)ccc2OC[C@H](C)NC[C@H]1C -15.4%
CO[C@H](CN(C)C(=O)c1ccc2c(c1)OCO2)[C@H](C)CN([C@H](C)CO)S(=O)(=O)c1ccccc1 -23.5%
Cc1ccc(S(=O)(=O)N(C)C[C@H]2OCc3ccccc3-c3c(n(C)c4ccccc34)C(=O)N([C@H](C)CO)C[C@H]2C)cc1 23.8%
NC(=O)NCC#Cc1ccc2c(c1)[C@]1(C(=O)N2)[C@H](c2ccccc2OCCO)N2[C@H](c3ccccc3)[C@H](c3ccccc3)OC(=O)[C@H]2[C@@H]1C(=O)N1CCN(c2ncccn2)CC1 -16.3%
C[C@@H]1CN([C@@H](C)CO)C(=O)Cc2cc(NC(=O)CCCCCC(=O)Nc3ccccc3N)ccc2O[C@@H]1CN(C)Cc1ccc(Oc2ccccc2)cc1 0.657%
CC(C)CC#Cc1ccc2c(c1)O[C@H](CN(C)C(=O)c1cccc(F)c1)[C@@H](C)CN([C@H](C)CO)S2(=O)=O -1.6%
Cc1ccc(S(=O)(=O)N(C)C[C@H]2OCCCC[C@@H](C)Oc3ccc(NS(=O)(=O)c4ccccc4)cc3C(=O)N([C@@H](C)CO)C[C@H]2C)cc1 -23.3%
C[C@H]1CCCCO[C@H](CN(C)C(=O)Nc2ccc(C(F)(F)F)cc2)[C@@H](C)CN([C@@H](C)CO)C(=O)c2cc(NS(=O)(=O)c3ccc(Cl)cc3)ccc2O1 -6.61%
C[C@H]1CN([C@@H](C)CO)C(=O)c2cccc(NC(=O)c3nc4ccccc4s3)c2O[C@H]1CN(C)Cc1ccc(C(F)(F)F)cc1 4.41%
COc1ccc(CN(C)C[C@@H]2Oc3ccc(NC(=O)CCC(F)(F)F)cc3C(=O)N([C@H](C)CO)C[C@H]2C)cc1 0.69%
C[C@H]1CN([C@@H](C)CO)S(=O)(=O)c2ccc(C#Cc3ccc(F)cc3)cc2O[C@H]1CN(C)C(=O)NC1CCCCC1 -7.87%
